Molecules are shown by their SMILES. Activity calls are given as the source filed them. No rule for the calls is given here.

The source of these data is PubChem BioAssay (NCATS).

The conditions of the assay: Ebola virus entry assay, reporter ratio channel; Channel type: primary.
One may read the AC50 as the midpoint of the concentration-response curve, whichever way the signal moves. As for `O=C1OC2(c3ccccc31)c1cc(I)c(O)c(I)c1Oc1c2cc(I)c(O)c1I`, the AC50 was 39.8 µM (active). Still for that read-out and setting: next, `CN(C)CCOc1ccccc1Cc1ccccc1`: 3.16 µM (active); `O=C(CCCN1CCC(O)(c2cccc(C(F)(F)F)c2)CC1)c1ccc(F)cc1`: 20 µM (active). Still for that read-out and setting: next, `Nc1ccc2cc3ccc(N)cc3nc2c1`: 39.8 µM (active). Same read-out and setting: next, `CN1C[C@H](C(=O)N[C@]2(C)O[C@@]3(O)[C@@H]4CCCN4C(=O)[C@H](Cc4ccccc4)N3C2=O)C[C@@H]2c3cccc4[nH]cc(c34)C[C@H]21`: 17.8 µM (active). As to `CCCCCCCCNC(C)C(O)c1ccc(SC(C)C)cc1` (centres undefined), the AC50 was 11.2 µM (active). The same measure, in the same setting: next, `c1cc(CN2CCCCC2)cc(OCCCNc2nc3ccccc3s2)c1`: 12.6 µM (active); `OC(CCCN1CCCCC1)(c1ccccc1)c1ccccc1`: 7.94 µM (active). `N#C/C(=C1/SC[C@@H](c2ccc(Cl)cc2Cl)S1)n1ccnc1`: the AC50 was 39.8 µM (active). On the same count and under the same terms, next, `C[n+]1cc2c3c(ccc2c2ccc4cc5c(cc4c21)OCO5)OCO3`: 17.8 µM (active); `N/C(=N\N=C\c1ccc(Cl)cc1)N/N=C/c1ccc(Cl)cc1`: 39.8 µM (active); `COc1ccc(-n2nc(CCC(=O)N(C)O)cc2-c2ccc(Cl)cc2)cc1`: 10 µM (active).

`COCC(=O)O[C@]1(CCN(C)CCCc2nc3ccccc3[nH]2)CCc2cc(F)ccc2[C@@H]1C(C)C`: the concentration at half-maximal activity (AC50) is 2.24 µM (active). With `CCCCN1CCCC1C(=O)Nc1c(C)cc(C)cc1C` (centres undefined), the outcome was inactive. With `C#C[C@]1(O)CC[C@H]2[C@@H]3CCC4=CC(=O)CCC4=C3C=C[C@@]21CC`, the concentration at half-maximal activity (AC50) was 15.8 µM (active). Still for that read-out and setting: next, `COc1ccc2[nH]cc(CCN(C(C)C)C(C)C)c2c1`: 31.6 µM (active).

Take `CCCC(C(=O)OCCN(CC)CC)(c1ccccc1)c1ccccc1`: the AC50 is 2.24 µM (active). On to `CCCCC[C@H](O)C=C[C@H]1[C@H](O)CC(=O)[C@H]1CC=CCCCC(=O)O`, for which the AC50 is 7.08 µM (active). Still for that read-out and setting: next, `Cc1cccc(N(C)C(=S)Oc2ccc3c(c2)C2CCC3C2)c1` (centres undefined): 39.8 µM (active). Same read-out and setting: next, `O=C1NCN(c2ccccc2)C12CCN(CCCC(c1ccc(F)cc1)c1ccc(F)cc1)CC2`: 1.26 µM (active); `CC1CCCCN1CCCOC(=O)c1ccc(OC2CCCCC2)cc1` (centres undefined): 7.94 µM (active). The same measure, in the same setting: next, `CCN(CC)CCOC(=O)C1(c2ccccc2)CCCC1`: 20 µM (active); `CN1CCC(N(Cc2ccccc2)c2ccccc2)CC1`: 4.47 µM (active); `NC(=NCCCCCCN=C(N)/N=C(\N)Nc1ccc(Cl)cc1)/N=C(\N)Nc1ccc(Cl)cc1`: 39.8 µM (active).
